Source: PubChem BioAssay (National Center for Advancing Translational Sciences (NCATS))
Shown are actives, neighbours in structure and some others; about 5.4% of the full set was active somewhere.
Vaccinia mCherry = inhibitors of vaccinia virus infection (mCherry reporter signal). Potency, µM (series often up to 36.5 µM), for inactives: top-dose activity change, negative = inhibition, usual class: inhibitors. AID 720579. Vaccinia virus mCherry reporter infection, fluorescence. actives 0.63% (n = 310,000); calls by dose curve; tested in A549 cells; further: nearly all actives have a fitted effect of over 35% in size
Marburg entry inh = inhibitors of Marburg virus binding or cell entry. Marburg virus pseudotyped entry inhibition, cell reporter. Potency, µM (series often up to 37.8 µM), for inactives: at the highest dose activity change, negative = inhibition, actives largely listed as inhibitors. actives 1.8% (n = 300,000). AID 540276; calls by dose curve; tested in HEK293 cells
Sm TGR inh = S. mansoni TGR enzyme inhibition | Q962Y6 | purified TGR, DTNB reduction, TNB absorbance 405 nm | Potency, µM (highest dose often 114 µM), inactives show at the top dose activity change, negative = inhibition, most hits filed as inhibitors | actives 3% (n = 360,000) | AID 485364; active means well fitted inhibition curve with a large enough effect; inconclusive means small, poorly fitted or top-dose-only effect; inactive means no such curve, though single readings can be large or run the other way; further: nearly all actives have a fitted effect of over 60% in size
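First, TGR (20 nM dispensed) and NADPH were mixed with compound. Second, a 15 min room-temperature incubation followed. Third, further NADPH and then DTNB were added to start the reaction. Finally, TNB absorbance was monitored kinetically.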
FMDV inh = foot and mouth disease virus antiviral activity | actives 1.2% (n = 410,000) | Potency, µM (doses to about 57.9 µM), for inactives: at the top dose activity change, negative = inhibition, actives largely listed as inhibitors | AID 1159524 | FMDV antiviral cell-based qHTS; calls by dose curve; tested in HEK293T cells; further: read-out not given here; nearly all actives have a fitted effect of over 45% in size
VACV Venus inh = inhibitors of vaccinia virus (Venus reporter) | Vaccinia virus Venus reporter expression, fluorescence | Potency, µM (top dose mostly 36.5 µM), without a hit: top-dose activity change, negative = inhibition, usual class: inhibitors | AID 720580 | actives 0.46% (n = 330,000); calls by dose curve; tested in A549 cells; further: nearly all actives have a fitted effect of over 30% in size
Lassa entry inh = inhibitors of Lassa virus binding or cell entry; Lassa virus pseudotype entry inhibition, cell reporter; Potency, µM (highest dose often 37.9 µM), without a hit: at the highest dose activity change, negative = inhibition, hits mostly inhibitors; actives 1.2% (n = 300,000); AID 540256; calls by dose curve; tested in HEK293 cells; further: nearly all actives have a fitted effect of over 50% in size
Starred values were filed as active, the others as inactive; i = inactive; ? = inconclusive; nt = not tested or not shown; [ ] = remark or other dose. On the % scale 0 is the no-effect control and ±100 the full control effect; potency means the concentration at half of the fitted maximal effect.

SMILES | Vaccinia mCherry | Marburg entry inh | Sm TGR inh | FMDV inh | VACV Venus inh | Lassa entry inh
Cc1ccc(C)c(NC(=O)N2CCN(C(=O)c3nsc4ccccc34)CC2)c1 | -19% | nt | -16% | ? | -18% | -7%[46.1 µM]
COc1ccc(CCNC(=O)c2c[nH]c3ccc(F)cc3c2=O)cc1OC | nt | nt | -8% | -17% | nt | nt
O=C(CCl)Nc1sccc1C(=O)c1ccccc1 | -10% | 9%[46.1 µM] | nt | 20µM* | -9% | 9%
Cc1ccc(NC(=O)/C=C\C(=O)NCC(=O)O)cc1C | -13% | ? | 1.8µM* | -16% | -13% | 15%
CC(=O)c1cc2c(cc1NC(=O)CCCC(=O)O)OCO2 | -12% | 12% | -15% | -19% | -5% | 1%
CC1(C(=O)N2CCN(c3ccccc3)CC2)CC1(Cl)Cl (centres undefined) | i | -6%[46.1 µM] | -6% | -10% | -6% | 3%[46.1 µM]
CN1CCN(C2=Nc3ccccc3Sc3ccc(Cl)cc32)CC1 | -8% | nt | nt | 10% | -27% | nt
CS(=O)(=O)N1CCC2(CC1)CN(C(=O)Nc1ccccc1)C2 | nt | nt | nt | -25% | nt | nt
CN(Cc1cnc2ccccn12)C(=O)c1cc(NC(=O)c2ccccc2)cc2ncn(C3CCCC3)c12 | -13% | nt | nt | -8% | -15% | nt
O=C(CC1C(=O)NCCN1Cc1ccc(Cl)c(F)c1)NCCc1cccnc1 (centres undefined) | -12% | 12%[46.1 µM] | 45µM* | -13% | -7% | -5%
Cc1cccc(Cc2c(C)nc3nc(SCc4cccc(F)c4)nn3c2C)c1 | -14% | nt | 0% | -13% | -10% | 1%[46.1 µM]
CCN(CC(=O)Nc1ccc2c(c1)OCO2)Cc1nc2ccccc2c(=O)[nH]1 | -12% | -6%[46.1 µM] | -8% | 10% | -14% | -9%
Cc1ccc(NC(=S)N(CCN(C)C)Cc2cc3cccc(C)c3[nH]c2=O)cc1 | -16% | ? | -17% | -21% | -5% | 1%
COc1ccc(OC)c(C(=O)CN2CCN(S(=O)(=O)c3ccc(Br)cc3)CC2)c1 | nt | 0%[46.1 µM] | -35% | -33% | -18% | ?
Cc1oc(-c2ccc(Cl)cc2)nc1CN1CCC(C(=O)N2CCN(Cc3ccccc3)CC2)CC1 | -29% | 6% | 0% | 0% | -24% | nt
Cc1cnc(-n2ncc(C(=O)NCCc3ccccn3)c2C)nc1-c1ccc(F)cc1 | -23% | nt | nt | -1% | -8% | nt
O=C(N/N=C/C=C\c1ccco1)c1cccs1 | -11% | ? | 11µM* | 29% | -6% | -10%[46.1 µM]
CCCSc1nnc(NC(=O)CSc2sc3c(O)cc(=O)[nH]c3c2C#N)s1 | i | 14%[46.1 µM] | 40µM* | 3% | 0% | -1%[46.1 µM]
COc1ccccc1NC(=O)c1nc(SCc2ccc(F)cc2)ncc1Cl | -7% | 4%[46.1 µM] | ? | -16% | -6% | 24%[46.1 µM]
C=CCOc1cccc(C2C(C(=O)c3ccco3)=C(O)C(=O)N2Cc2ccncc2)c1 (centres undefined) | -4% | -8% | 45µM* | 43% | 5% | 8%
C=CCNc1ncnc2c1[nH]c1ccccc12 | nt | -24% | 4% | ? | -18% | -13%
c1ccc(-c2ccccc2OCCCCN2CCCCC2)cc1 | ? | 7.1µM* | 5% | -24% | -27% | ?
COc1ccc(-c2cc(C3CCN(Cc4cccc(C(F)(F)F)c4)CC3)[nH]n2)cc1 | -28% | 10µM* | 5% | ? | ? | ?
Cc1ccccc1C(=O)NC1CCN(Cc2ccccc2)CC1 | i | -19%[46.1 µM] | 0% | -10% | 5% | -5%
CC1CN(CC(=O)NCCC2COc3ccccc3O2)Cc2cc(Cl)ccc2O1 (centres undefined) | -7% | nt | nt | -5% | -3% | nt
SMILES | Vaccinia mCherry | Marburg entry inh | Sm TGR inh | FMDV inh | VACV Venus inh | Lassa entry inh
O=S1(=O)c2ccc(Br)cc2-n2nncc2CN1Cc1ccc(C(F)(F)F)cc1 | nt | nt | nt | nt | nt | 8%[46.1 µM]
COc1cc(OC)cc(-c2nnc(NC(=O)CCS(=O)(=O)c3ccccc3)o2)c1 | 6.3µM* | -9% | 32µM* | -14% | ? | 3%
O=C(c1ccco1)N1CCN(C(=O)c2ccco2)C1=S | i | ? | nt | 32µM* | ? | ?
O=C(Nc1ccc(Cl)c(S(=O)(=O)N2CCOCC2)c1)c1ccc2c(c1)OCCO2 | -10% | ? | -10% | -23% | -13% | ?
CC(=O)NC1=C(NC2CCS(=O)(=O)C2)C(=O)c2ccccc2C1=O (centres undefined) | -18% | ? | 0.71µM* | -39% | ? | -16%
COCc1[nH]nc2c1[C@@H](c1ccnc3ccccc13)C(C#N)=C(N)O2 | nt | -15% | nt | nt | nt | nt
CCC1CN(Cc2cccn2-c2ccccn2)Cc2cc(OC)ccc2O1 (centres undefined) | -9% | nt | nt | 26% | 5% | nt
CCC(=NCc1ccco1)c1c(O)n(-c2ccc(OC)cc2)c(=O)[nH]c1=O | -18% | 11%[46.1 µM] | -34% | -8% | -12% | 1.6µM*
CC(C)C1=Nc2cccc3cccc(c23)N1 | -3% | ? | 1% | -21% | 6% | 9%
CCOc1ccc(N2CSC3=C(C#N)C(c4ccco4)CC(=O)N3C2)cc1 (centres undefined) | -4% | 14% | 25µM* | 10% | -7% | -1%
Nc1ccc2ccccc2c1N=Nc1ccccc1 | ? | 1%[46.1 µM] | nt | 28% | -9% | ?
CCc1ccc(/C=C/c2c([N+](=O)[O-])c(=O)n(C)c(=O)n2C)cc1 | nt | nt | 3% | 16µM* | nt | nt
CC(C)CC(=NNC(=O)c1ccncc1)c1cc(Cl)ccc1O | 5.6µM* | ? | nt | ? | ? | 3.2µM*
COc1cc(-c2cc(C)c3cccc(OC)c3n2)cc2c1OCCN(C(=O)CC1NC(=O)c3ccccc31)C2 (centres undefined) | i | nt | nt | -11% | 0% | nt
COc1ccc(CNc2oc(COc3cccc(C)c3)nc2C#N)cc1 | i | -6%[46.1 µM] | -2% | -20% | -5% | -19%[46.1 µM]
COc1ccc(-c2csc(NC(=O)C3CCN(c4ncnc5sc(C)c(C)c45)CC3)n2)cc1OC | -18% | 4µM* | -2% | 8.9µM* | ? | 2µM*
O=C(O)c1cccc(COc2ccc(CO)cc2Cl)c1 | i | ? | 0% | nt | -10% | 0.29µM*
Nc1c(C(=O)Nc2ccc(C(=O)O)cc2)sc2nc3c(cc12)CCCC3 | -14% | 25%[46.1 µM] | 8% | 16µM* | 3% | ?
Cc1cc(C(=O)OCC(=O)NNC(=O)c2cccs2)ccc1[N+](=O)[O-] | -28% | 4%[46.1 µM] | 1% | 2% | 0% | -1%
COc1ccc(-c2noc(N3CCC(C(=O)Nc4ccc(F)cc4)CC3)n2)cc1 | i | nt | 3% | -22% | -23% | nt
